Holding throughout (test): DAPPL (digital affinity profiling via proximity ligation, sequencing); 10 mM Tris-HCl pH 7.5, 50 mM NaCl, 1 mM DTT, 4% glycerol, room temperature, 30 min; GST-TFs on glutathione beads, 16-mer random dsDNA library, 0.1% formaldehyde crosslink after washing; high values mean tight binding
One experiment deals with T1, FLI1 (Homo sapiens, UniProt Q01543 1-452).
T1 sequence: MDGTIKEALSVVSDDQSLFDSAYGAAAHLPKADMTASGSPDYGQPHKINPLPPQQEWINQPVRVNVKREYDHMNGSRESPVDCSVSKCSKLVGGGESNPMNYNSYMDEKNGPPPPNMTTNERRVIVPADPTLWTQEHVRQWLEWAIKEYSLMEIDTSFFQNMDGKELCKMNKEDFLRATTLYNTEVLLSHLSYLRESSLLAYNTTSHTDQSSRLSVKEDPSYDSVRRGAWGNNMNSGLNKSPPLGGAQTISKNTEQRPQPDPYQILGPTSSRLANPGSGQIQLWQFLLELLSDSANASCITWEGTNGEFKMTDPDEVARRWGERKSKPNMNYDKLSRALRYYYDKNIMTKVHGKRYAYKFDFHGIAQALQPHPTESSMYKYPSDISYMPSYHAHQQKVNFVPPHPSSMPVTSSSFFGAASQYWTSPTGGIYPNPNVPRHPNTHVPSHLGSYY
The conditions noted are these: protein: recombinant; tags: N-terminal GST; dsDNA, one strand shown. A digest of the protocol: (§1)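 Binding signal is given per hexamer as its read frequency for a factor divided by its frequency in the tag-only sample. GST-fused human transcription factors were expressed in yeast, captured on glutathione beads, barcoded with DNA and pooled with that sample, then incubated with 200 nmole of a 16-mer random double-stranded DNA library in Tris/NaCl/DTT/glycerol buffer for 30 min at room temperature. The pools were then washed, crosslinked, proximity-ligated, amplified by PCR and sequenced on an Illumina NextSeq500.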

Another experiment deals with T2, ELK1 (Homo sapiens, UniProt P19419 1-428).
T2 sequence: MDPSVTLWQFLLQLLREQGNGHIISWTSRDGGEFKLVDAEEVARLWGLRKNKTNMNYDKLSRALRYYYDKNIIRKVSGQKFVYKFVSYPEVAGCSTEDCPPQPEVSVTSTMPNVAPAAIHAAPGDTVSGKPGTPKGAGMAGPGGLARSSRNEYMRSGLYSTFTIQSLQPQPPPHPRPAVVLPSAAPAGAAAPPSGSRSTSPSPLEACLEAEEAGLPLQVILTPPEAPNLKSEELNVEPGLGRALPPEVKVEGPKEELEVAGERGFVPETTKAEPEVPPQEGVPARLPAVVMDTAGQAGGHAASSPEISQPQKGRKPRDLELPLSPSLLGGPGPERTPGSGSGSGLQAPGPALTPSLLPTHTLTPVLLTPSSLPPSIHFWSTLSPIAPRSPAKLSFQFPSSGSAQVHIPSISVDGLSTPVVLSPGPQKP
Particulars: protein: recombinant; tags: N-terminal GST; dsDNA, one strand shown. An outline of the steps: as §1

For a further experiment, the target named is T3, GABPA (Homo sapiens, UniProt Q06546 1-454).
T3 sequence: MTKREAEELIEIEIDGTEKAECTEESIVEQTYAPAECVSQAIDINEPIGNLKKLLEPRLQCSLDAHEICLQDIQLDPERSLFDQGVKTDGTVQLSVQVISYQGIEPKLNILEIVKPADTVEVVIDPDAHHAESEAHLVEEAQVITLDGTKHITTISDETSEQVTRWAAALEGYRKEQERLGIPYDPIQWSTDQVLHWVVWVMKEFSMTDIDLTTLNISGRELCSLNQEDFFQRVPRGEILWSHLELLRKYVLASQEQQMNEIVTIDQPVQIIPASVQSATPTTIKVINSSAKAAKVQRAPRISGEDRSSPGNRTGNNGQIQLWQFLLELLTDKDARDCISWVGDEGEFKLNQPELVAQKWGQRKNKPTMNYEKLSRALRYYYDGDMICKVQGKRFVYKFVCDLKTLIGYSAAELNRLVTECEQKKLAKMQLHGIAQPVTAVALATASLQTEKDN
The conditions noted are these: protein: recombinant; tags: N-terminal GST; dsDNA, one strand shown. A digest of the protocol:
as §1

For another experiment, the target named is T4, ERG (Homo sapiens, UniProt P11308 1-479).
T4 sequence: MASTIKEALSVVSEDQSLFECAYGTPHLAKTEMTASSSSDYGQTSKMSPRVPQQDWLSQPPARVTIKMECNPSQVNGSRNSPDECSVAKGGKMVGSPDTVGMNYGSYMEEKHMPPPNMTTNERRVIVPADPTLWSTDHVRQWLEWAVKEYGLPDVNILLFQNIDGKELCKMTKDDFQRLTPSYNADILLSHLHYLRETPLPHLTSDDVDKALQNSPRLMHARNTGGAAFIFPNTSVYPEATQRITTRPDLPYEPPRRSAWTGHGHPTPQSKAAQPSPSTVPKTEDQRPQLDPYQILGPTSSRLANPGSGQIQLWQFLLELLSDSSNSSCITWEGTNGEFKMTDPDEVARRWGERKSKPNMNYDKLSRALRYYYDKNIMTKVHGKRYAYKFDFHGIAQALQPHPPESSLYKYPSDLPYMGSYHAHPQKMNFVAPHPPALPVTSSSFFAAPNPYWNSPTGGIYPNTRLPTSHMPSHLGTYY
Particulars: protein: recombinant; tags: N-terminal GST; dsDNA, one strand shown. A digest of the protocol: as §1

Another experiment deals with ELF1 (Homo sapiens, UniProt P32519 1-619). The conditions noted are these: protein: recombinant; tags: N-terminal GST; dsDNA, one strand shown. A digest of the protocol:
as §1

Another experiment concerns the target T5, EHF (Homo sapiens, UniProt Q9NZC4 1-300).
T5 sequence: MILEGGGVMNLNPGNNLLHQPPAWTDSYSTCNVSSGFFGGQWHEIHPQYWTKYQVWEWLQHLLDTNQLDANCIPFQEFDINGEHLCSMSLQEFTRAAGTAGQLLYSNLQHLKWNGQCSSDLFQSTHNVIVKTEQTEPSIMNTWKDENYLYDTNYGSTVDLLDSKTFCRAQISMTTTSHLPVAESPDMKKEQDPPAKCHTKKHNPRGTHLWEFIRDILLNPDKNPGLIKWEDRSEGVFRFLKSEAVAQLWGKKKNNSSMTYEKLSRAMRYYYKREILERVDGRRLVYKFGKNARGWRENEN
The conditions noted are these: protein: recombinant; tags: N-terminal GST; dsDNA, one strand shown. A digest of the protocol: as §1

A further experiment deals with SPI1 (Homo sapiens, UniProt P17947 1-270). The conditions noted are these: protein: recombinant; tags: N-terminal GST; dsDNA, one strand shown. An outline of the steps:
as §1

The next experiment deals with SPIB (Homo sapiens, UniProt Q01892 1-262). Particulars: protein: recombinant; tags: N-terminal GST; dsDNA, one strand shown. A digest of the protocol:
as §1

The target in a further experiment is T6, ELK3 (Homo sapiens, UniProt P41970 1-407).
T6 sequence: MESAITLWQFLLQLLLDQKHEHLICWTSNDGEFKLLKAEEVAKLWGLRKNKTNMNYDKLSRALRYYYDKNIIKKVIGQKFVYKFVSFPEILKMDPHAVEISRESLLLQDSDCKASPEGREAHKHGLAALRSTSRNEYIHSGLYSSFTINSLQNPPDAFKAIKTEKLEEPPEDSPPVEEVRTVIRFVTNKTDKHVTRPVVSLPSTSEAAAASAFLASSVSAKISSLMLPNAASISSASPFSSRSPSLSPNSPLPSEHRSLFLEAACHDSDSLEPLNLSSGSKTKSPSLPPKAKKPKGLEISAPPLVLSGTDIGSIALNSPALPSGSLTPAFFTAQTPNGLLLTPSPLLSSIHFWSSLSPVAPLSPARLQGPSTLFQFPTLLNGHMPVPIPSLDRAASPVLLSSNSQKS
Particulars: protein: recombinant; tags: N-terminal GST; dsDNA, one strand shown. A digest of the protocol:
as §1

For the next experiment, the target named is T7, FEV (Homo sapiens, UniProt Q99581 1-238).
T7 sequence: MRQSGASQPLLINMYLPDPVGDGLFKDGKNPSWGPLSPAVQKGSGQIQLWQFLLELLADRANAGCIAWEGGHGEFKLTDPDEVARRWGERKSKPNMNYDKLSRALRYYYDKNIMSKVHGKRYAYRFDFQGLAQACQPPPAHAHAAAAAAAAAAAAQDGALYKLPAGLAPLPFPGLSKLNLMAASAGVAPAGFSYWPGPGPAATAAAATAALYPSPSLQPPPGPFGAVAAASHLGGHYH
The conditions noted are these: protein: recombinant; tags: N-terminal GST; dsDNA, one strand shown. An outline of the steps: as §1

The target in another experiment is ETV5 (Homo sapiens, UniProt P41161 1-510). The conditions noted are these: protein: recombinant; tags: N-terminal GST; dsDNA, one strand shown. A digest of the protocol:
as §1

The next experiment deals with HSF1 (Homo sapiens, UniProt Q00613 1-529). Particulars: protein: recombinant; tags: N-terminal GST; chain copies: 3; dsDNA, one strand shown. An outline of the steps:
as §1

The target in the next experiment is T8, SPIC (Homo sapiens, UniProt Q8N5J4 1-248).
T8 sequence: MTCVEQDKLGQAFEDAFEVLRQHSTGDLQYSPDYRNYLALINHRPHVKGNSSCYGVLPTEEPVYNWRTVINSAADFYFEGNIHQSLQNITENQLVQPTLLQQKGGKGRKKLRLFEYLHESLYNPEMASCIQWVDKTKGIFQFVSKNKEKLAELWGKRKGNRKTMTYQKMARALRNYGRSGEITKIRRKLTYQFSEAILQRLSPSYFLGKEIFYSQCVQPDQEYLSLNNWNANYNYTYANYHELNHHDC
Particulars: protein: recombinant; tags: N-terminal GST; dsDNA, one strand shown. A digest of the protocol: as §1

The target of a further experiment is ELF4 (Homo sapiens, UniProt Q99607 1-663). The conditions noted are these: protein: recombinant; tags: N-terminal GST; dsDNA, one strand shown. An outline of the steps:
as §1

The next experiment deals with T9, ELK4 (Homo sapiens, UniProt P28324-2 1-405).
T9 sequence: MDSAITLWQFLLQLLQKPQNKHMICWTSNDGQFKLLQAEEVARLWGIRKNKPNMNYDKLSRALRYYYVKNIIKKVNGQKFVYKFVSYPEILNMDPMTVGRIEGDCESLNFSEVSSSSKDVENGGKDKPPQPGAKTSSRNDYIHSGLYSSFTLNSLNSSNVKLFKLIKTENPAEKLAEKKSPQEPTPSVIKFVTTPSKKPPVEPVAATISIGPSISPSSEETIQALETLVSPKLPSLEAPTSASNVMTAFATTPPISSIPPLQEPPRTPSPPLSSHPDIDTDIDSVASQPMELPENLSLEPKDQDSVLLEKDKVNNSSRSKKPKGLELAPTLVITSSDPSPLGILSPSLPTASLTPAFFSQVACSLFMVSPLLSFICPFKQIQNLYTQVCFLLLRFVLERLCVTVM
Particulars: protein: recombinant; tags: N-terminal GST; dsDNA, one strand shown. An outline of the steps: as §1

The target in another experiment is T10, ETV2 (Homo sapiens, UniProt O00321 1-342).
T10 sequence: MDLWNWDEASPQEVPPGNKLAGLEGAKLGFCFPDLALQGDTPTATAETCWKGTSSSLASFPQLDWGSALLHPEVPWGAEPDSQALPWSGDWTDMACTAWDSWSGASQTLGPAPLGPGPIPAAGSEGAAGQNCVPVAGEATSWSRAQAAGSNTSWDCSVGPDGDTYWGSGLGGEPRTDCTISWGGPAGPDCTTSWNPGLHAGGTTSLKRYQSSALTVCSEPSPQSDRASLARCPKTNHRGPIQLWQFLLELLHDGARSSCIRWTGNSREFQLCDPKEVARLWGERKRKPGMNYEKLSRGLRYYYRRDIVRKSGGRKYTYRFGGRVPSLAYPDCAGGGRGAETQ
The conditions noted are these: protein: recombinant; tags: N-terminal GST; dsDNA, one strand shown. A digest of the protocol: as §1

Another experiment deals with T11, ELF3 (Homo sapiens, UniProt P78545 1-371).
T11 sequence: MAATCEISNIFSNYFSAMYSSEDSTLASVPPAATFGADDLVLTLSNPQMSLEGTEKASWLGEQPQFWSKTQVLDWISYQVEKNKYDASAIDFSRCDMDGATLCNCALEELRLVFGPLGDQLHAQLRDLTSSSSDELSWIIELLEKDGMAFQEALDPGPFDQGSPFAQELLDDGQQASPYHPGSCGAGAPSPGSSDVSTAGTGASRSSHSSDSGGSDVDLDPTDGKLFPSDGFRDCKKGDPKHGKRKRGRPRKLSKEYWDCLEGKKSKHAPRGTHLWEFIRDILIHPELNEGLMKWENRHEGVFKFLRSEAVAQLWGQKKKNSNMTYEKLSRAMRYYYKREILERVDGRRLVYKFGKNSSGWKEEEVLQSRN
Particulars: protein: recombinant; tags: N-terminal GST; dsDNA, one strand shown. A digest of the protocol:
as §1

In another experiment the target is CRX (Homo sapiens, UniProt O43186 1-299). The conditions noted are these: protein: recombinant; tags: N-terminal GST; dsDNA, one strand shown. An outline of the steps: as §1
CRX, sequence (O43186 whole entry): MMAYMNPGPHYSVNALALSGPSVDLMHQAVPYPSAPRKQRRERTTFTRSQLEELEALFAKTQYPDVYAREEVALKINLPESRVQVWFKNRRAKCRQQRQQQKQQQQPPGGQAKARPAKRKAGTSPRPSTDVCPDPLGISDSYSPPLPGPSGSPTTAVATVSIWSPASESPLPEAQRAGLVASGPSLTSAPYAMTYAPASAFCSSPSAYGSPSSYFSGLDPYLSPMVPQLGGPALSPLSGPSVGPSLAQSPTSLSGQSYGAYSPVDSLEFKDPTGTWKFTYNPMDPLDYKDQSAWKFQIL
The target of a further experiment is ETV1 (Homo sapiens, UniProt P50549 1-477). The conditions noted are these: protein: recombinant; tags: N-terminal GST; dsDNA, one strand shown. A digest of the protocol:
as §1

From paper PMC7862700, “An all-to-all approach to the identification of sequence-specific readers for epigenetic DNA modifications on cytosine” come the findings set out here.

ELF4, sequence (Q99607 whole entry): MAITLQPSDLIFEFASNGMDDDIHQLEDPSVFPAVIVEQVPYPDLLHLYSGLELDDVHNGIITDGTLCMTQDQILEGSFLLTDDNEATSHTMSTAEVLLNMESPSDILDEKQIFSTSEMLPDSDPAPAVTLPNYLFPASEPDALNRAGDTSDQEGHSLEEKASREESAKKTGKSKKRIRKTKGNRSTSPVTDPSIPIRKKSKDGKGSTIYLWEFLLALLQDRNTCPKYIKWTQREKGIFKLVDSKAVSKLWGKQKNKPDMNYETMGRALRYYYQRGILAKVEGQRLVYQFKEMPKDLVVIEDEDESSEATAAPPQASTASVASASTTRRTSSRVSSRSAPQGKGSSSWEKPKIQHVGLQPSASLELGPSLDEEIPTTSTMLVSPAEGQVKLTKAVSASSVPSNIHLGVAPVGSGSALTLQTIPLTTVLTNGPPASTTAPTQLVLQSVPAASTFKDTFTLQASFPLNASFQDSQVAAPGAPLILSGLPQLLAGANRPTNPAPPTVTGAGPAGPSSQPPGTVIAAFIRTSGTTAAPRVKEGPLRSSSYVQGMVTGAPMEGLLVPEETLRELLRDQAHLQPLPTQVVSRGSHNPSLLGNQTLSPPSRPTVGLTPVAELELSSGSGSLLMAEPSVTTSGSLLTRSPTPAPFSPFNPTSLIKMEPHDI
ETV1, sequence (P50549 whole entry): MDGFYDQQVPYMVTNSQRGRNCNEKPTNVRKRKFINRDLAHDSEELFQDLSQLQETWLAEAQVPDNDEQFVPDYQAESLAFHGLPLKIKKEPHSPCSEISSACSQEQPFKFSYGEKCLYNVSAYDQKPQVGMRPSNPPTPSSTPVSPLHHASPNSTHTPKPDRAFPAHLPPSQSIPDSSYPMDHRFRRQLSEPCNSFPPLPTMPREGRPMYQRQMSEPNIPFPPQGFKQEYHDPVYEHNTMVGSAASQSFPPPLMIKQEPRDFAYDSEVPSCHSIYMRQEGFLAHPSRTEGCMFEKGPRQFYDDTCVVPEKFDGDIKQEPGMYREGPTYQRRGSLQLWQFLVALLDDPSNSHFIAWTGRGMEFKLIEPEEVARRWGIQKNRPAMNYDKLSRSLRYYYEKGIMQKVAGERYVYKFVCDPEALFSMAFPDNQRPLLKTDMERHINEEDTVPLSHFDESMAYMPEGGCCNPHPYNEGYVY
HSF1, sequence (Q00613 whole entry): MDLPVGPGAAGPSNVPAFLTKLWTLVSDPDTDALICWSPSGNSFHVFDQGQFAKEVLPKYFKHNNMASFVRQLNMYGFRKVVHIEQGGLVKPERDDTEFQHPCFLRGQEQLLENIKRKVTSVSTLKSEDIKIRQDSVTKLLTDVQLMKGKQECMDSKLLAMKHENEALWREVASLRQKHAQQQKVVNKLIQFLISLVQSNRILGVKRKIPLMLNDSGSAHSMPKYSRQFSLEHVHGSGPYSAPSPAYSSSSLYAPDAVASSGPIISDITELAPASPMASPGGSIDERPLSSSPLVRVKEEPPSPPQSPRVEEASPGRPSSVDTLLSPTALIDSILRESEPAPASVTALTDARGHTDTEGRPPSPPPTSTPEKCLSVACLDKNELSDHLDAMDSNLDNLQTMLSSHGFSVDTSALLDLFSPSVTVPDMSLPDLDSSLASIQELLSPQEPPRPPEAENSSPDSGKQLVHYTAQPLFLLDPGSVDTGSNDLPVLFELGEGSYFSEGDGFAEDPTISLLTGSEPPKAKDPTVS
SPIB, sequence (Q01892 whole entry): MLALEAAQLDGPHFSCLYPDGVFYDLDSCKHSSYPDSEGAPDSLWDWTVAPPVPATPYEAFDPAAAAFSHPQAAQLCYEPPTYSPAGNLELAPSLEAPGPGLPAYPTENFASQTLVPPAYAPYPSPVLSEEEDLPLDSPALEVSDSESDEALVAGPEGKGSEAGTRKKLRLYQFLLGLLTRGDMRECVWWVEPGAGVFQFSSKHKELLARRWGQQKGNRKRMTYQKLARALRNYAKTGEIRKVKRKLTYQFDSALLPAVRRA
ETV5, sequence (P41161 whole entry): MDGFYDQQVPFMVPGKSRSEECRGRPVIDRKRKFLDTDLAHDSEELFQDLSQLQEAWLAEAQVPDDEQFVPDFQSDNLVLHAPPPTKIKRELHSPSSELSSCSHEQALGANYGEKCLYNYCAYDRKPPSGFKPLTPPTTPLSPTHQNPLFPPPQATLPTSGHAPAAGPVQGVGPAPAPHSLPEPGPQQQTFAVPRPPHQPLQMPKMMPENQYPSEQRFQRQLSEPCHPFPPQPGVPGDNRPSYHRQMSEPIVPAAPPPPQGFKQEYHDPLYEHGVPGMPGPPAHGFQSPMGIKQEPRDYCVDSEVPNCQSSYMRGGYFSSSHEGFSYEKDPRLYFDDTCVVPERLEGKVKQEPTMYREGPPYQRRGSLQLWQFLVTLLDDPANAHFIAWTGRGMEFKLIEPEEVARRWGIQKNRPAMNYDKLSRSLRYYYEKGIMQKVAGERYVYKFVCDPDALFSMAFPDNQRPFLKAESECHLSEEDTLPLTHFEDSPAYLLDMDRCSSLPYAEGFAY
ELF1, sequence (P32519 whole entry): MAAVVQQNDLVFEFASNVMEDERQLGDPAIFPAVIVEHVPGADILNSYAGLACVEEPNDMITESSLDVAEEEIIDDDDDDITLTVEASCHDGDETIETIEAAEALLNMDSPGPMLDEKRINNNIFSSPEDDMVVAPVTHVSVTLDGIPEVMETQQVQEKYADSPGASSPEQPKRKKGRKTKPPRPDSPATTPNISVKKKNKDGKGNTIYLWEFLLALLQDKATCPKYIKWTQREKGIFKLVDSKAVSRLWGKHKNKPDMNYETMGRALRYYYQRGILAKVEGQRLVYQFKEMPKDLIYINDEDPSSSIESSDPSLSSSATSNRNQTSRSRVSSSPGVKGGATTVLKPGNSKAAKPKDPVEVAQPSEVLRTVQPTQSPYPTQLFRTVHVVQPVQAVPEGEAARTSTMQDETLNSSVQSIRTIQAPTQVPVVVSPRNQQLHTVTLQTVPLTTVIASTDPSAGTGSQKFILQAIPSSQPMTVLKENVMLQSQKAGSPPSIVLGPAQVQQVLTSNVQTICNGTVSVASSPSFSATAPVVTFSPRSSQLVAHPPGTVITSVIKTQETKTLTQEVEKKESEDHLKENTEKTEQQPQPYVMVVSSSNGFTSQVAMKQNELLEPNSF

For ACTCAT, the binding signal in the experiment with FLI1 is 1.47 fold enrichment (6-mer frequency, TF over GST control); with ELK1, 1.34 fold enrichment (6-mer frequency, TF over GST control); in the experiment with GABPA, 1.36 fold enrichment (6-mer frequency, TF over GST control); with ERG, 1.16 fold enrichment (6-mer frequency, TF over GST control); with ELF1, 1.33 fold enrichment (6-mer frequency, TF over GST control); with EHF, 1.25 fold enrichment (6-mer frequency, TF over GST control). For the same sequence, the binding signal with SPI1 is 1.23 fold enrichment (6-mer frequency, TF over GST control); with SPIB, 1.35 fold enrichment (6-mer frequency, TF over GST control); with ELK3, 1.34 fold enrichment (6-mer frequency, TF over GST control); with FEV it was 1.32 fold enrichment (6-mer frequency, TF over GST control); in the experiment with ETV5, 1.32 fold enrichment (6-mer frequency, TF over GST control); in the experiment with HSF1 it was 1.13 fold enrichment (6-mer frequency, TF over GST control). The binding signal is 1.26 fold enrichment (6-mer frequency, TF over GST control) in the experiment with SPIC; 1.35 fold enrichment (6-mer frequency, TF over GST control) with ELF4; 1.32 fold enrichment (6-mer frequency, TF over GST control) with ELK4; 1.42 fold enrichment (6-mer frequency, TF over GST control) with ETV2; 1.13 fold enrichment (6-mer frequency, TF over GST control) with ELF3; 1.19 fold enrichment (6-mer frequency, TF over GST control) in the experiment with CRX. Further, the binding signal in the experiment with ETV1 was 1.35 fold enrichment (6-mer frequency, TF over GST control).
